Measurements reported in PubChem BioAssay (NCATS).
Several values for one entry are separate records, joined by “and”; a condition that tells them apart may be missing. Equal values may be shown once. Unmarked numbers belong to inactive results. Results filed as inconclusive are left out. Where a call stands in place of a potency, no number is given. Activity calls are given as the source filed them. Unless noted, calls come from the whole dose curve; as a rule, active = well fitted curve in the direction sought with a large enough effect; inconclusive = small, poorly fitted or top-dose-only effect, or another doubt; inactive = no such curve, though single readings can be large; an effect the other way counts as inactive or inconclusive.

Assays:
[1] = Cell Viability - LYMP2-001 (AID 921);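 note: cells exposed to compound for 24 h at 37 °C; nearly all actives have a fitted effect of over 70% in size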; note: potency is the fitted concentration of half-maximal effect
In short: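 A lymphoblastoid cell line of human origin was treated with library compounds across a concentration series for 24 hours, and viable cell number was estimated from ATP-driven luciferase light output. Hill modeling gave AC50.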

[2] = MultiTox-Fluor Cytotoxicity Assay - LYMP1-001 - Dead Cells (AID 946);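 note: cells exposed to compound for 16 h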; note: potency is the fitted concentration of half-maximal effect
In short: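 Seed 2500 LYMP1-001 cells/well, incubate 5 hr at 37 C; add compound, 16 hr at 37 C; add MultiTox-Fluor reagent, 60 min RT; read dead-cell fluorescence Ex/Em=485/520. Normalize to DMSO and 15 uM tetraoctylammonium bromide.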

[3] = target: Cytochrome P450 2C19 (Homo sapiens) (UniProt P33261); assay: qHTS Assay for Inhibitors and Substrates of Cytochrome P450 2C19 (AID 899); note: nearly all actives have a fitted effect of over 60% in size; note: potency is the fitted concentration of half-maximal effect
Cytochrome P450 2C19 (Homo sapiens), sequence (P33261 whole entry, looked up): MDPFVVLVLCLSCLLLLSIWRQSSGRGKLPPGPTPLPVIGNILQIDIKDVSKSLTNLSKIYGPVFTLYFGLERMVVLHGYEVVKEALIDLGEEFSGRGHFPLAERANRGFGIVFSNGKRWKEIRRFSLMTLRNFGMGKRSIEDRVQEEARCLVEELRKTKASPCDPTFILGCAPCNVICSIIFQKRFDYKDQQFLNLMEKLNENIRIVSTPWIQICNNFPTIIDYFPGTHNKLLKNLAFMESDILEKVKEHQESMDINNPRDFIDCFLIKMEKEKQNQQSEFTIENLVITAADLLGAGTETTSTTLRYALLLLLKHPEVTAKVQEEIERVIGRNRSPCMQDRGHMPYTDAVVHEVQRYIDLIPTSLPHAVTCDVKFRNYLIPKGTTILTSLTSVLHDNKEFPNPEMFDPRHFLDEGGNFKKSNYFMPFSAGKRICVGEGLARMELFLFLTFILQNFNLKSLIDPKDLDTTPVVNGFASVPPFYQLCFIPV
In short: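 Human CYP2C19 (5nM) with Luciferin-H EGE at 10uM (its KM) in 50mM KPO4 was preincubated with compound for 10 min at 37C. NADPH regeneration started a 60 min 37C reaction. Luciferin was read by luminescence, normalized to 57uM ketoconazole.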

[4] = Confirmation and Secondary Assay for Modulators of Hemoglobin Beta Chain Splicing at IVS2 654 locus (AID 910);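 note: per-well total GFP intensity by laser scanning cytometry after 2-day treatment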
In short: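 HeLa cells stably carrying EGFP interrupted by mutant beta-globin IVS2-654 intron (CMV-driven) were treated with compound for 2 days at 37C; corrected splicing was scored as total peak GFP intensity per well (488 nm excitation, 500-520 nm emission).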

[5] = qHTS Assay for Identification of Small Molecule Agonists for Thrombopoietin (TPO) Signaling Pathway (AID 917)
In short: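 Human TPO receptor–transfected Ba/F3 cells (murine, IL-3-dependent) in IL-3-deficient medium; compounds plus TPO at EC50, 26 pM final; 24 hrs, 37 C; GpIIb-luciferase luminescence after 10 min RT detection.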

[6] = Confirmation and Secondary Assay for Modulators of Hemoglobin Beta Chain Splicing at IVS2 705 locus (AID 930);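 note: HeLa cells stably expressing the EGFP-705 splicing reporter; series mostly up to about 46 µM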
In short: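 HeLa cells stably carrying EGFP interrupted by mutant beta-globin IVS2-705 intron (CMV-driven) were seeded at 500 cells/well, treated next day with compound for 2 days at 37C; corrected splicing restores EGFP, read as total peak GFP intensity per well.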

[7] = target: Pyruvate kinase (Leishmania mexicana) (UniProt Q27686); assay: qHTS Validation Assay for Inhibitors of Leishmania Mexicana Pyruvate Kinase (AID 945)
Pyruvate kinase (Leishmania mexicana), sequence (Q27686 2-499 E452W): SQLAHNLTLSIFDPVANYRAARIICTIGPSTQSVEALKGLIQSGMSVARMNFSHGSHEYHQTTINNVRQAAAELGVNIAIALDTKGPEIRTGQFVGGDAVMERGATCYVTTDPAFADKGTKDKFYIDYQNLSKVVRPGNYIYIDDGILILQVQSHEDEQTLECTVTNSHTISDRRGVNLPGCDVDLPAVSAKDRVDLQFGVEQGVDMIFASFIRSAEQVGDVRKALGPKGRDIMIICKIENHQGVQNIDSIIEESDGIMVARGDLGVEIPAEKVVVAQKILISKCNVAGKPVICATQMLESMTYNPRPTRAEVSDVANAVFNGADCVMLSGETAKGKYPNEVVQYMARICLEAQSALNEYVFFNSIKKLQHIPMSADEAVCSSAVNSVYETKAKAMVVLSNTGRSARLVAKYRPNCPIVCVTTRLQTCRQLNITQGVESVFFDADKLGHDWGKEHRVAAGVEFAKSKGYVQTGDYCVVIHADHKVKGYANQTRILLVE
In short: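 LmPYK E451W 0.2 nM; 0.5 mM PEP, 0.1 mM ADP, 7 mM MgCl2, 50 mM KCl, imidazole pH 7.2, 0.01% Tween 20, 0.05% BSA; 1 h RT; PKLight luminescence; DMSO-normalized.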

[8] = qHTS Assay for Identification of Small Molecule Agonists for Hypoxia Response Element Signaling Pathway (AID 914; active = well fitted activation curve with a large enough effect in the signal ratio, with a control signal flat, not every such curve was filed as active; the % refers to the signal ratio); details: ME-180 HRE-bla reporter, beta-lactamase ratio, CoCl2, 17 h; stronger effect = higher value
In short: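 ME-180 cells carrying an HRE-driven beta-lactamase reporter were treated with compounds in a titration series plus an EC50 level of CoCl2 for 17 h at 37 degrees Celsius; CCF4 readout as the 460nm/530nm ratio gave AC50 values.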

[9] = target: Muscarinic acetylcholine receptor M1 (Rattus norvegicus) (UniProt P08482); assay: qHTS Assay for Antagonists of Acetylcholine Muscarinic M1 Receptor: Kinetic Measurement of Intracellular Calcium Response (AID 943); note: nearly all actives have a fitted effect of over 75% in size; note: potency is the fitted concentration of half-maximal effect
Muscarinic acetylcholine receptor M1 (Rattus norvegicus), sequence (P08482 whole entry, looked up): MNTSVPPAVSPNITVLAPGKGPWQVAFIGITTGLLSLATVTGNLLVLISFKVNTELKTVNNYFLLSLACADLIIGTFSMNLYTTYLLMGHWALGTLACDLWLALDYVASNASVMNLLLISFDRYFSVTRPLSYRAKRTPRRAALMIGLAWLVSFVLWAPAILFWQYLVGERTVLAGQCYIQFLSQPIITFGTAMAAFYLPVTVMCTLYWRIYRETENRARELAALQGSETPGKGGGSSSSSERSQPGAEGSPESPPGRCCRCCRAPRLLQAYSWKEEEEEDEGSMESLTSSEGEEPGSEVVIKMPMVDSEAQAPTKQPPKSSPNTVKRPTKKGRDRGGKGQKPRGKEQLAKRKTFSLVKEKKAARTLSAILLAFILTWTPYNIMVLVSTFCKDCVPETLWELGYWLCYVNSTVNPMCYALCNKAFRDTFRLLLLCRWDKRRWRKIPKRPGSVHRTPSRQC
In short: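 Quantitative HTS in CHO-M1 (rat receptor) cells: 10 min compound exposure ahead of 100 nM carbachol, Fluo-4 fluorescence followed 4 min, value expressed as peak-to-basal ratio.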

[10] = target: Muscarinic acetylcholine receptor M1 (Rattus norvegicus) (UniProt P08482); assay: qHTS Assay for Antagonists of Acetylcholine Muscarinic M1 Receptor: Measurement of IP-One Response (AID 944); note: nearly all actives have a fitted effect of over 75% in size; note: potency is the fitted concentration of half-maximal effect
In short: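 Antagonism was measured as loss of carbachol-driven (EC80) IP1 accumulation in CHO cells carrying rat M1, using a homogeneous IP-One TR-FRET kit read at 620 and 665 nm.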

O=C(CCl)c1ccc(Cl)cc1Cl
Potency [1]: 3.98 µM (active) | Potency [2]: 10 µM (active)

Oc1ccc(Cl)cc1Sc1cc(Cl)ccc1O
Potency [3]: 0.0794 µM (active)

COc1ccc(C(=O)N2CCCC2=O)cc1
outcome [4]: inactive | outcome [5]: inactive | outcome [6]: inactive | outcome [7]: inactive

Clc1ccc(C(OCCN2CCCCC2)c2ccccc2)cc1 (configuration not stated)
outcome [4]: inactive | outcome [6]: inactive

NC(N)=NCCC[C@H](N)C(=O)O
Potency [3]: inactive

CC[n+]1c(-c2ccccc2)c2cc(N)ccc2c2ccc(N)cc21
outcome [4]: inactive | Potency [1]: 7.94 µM (active) | outcome [6]: inactive | Potency [2]: 39.8 µM (active)

CN1[C@@H]2CC[C@H]1CC(OC(=O)c1cc(Cl)cc(Cl)c1)C2 (some centres not stated)
Potency [3]: inactive | activation [8]: 16.3% | outcome [5]: inactive | Potency [9]: 3.16 µM (active) | Potency [10]: 3.98 µM (active) | outcome [7]: inactive

CNC(=O)Oc1cccc2ccccc12
Potency [1]: inactive | Potency [2]: inactive

CN(C)C(=S)SSC(=S)N(C)C
outcome [4]: inactive | Potency [1]: 0.158 µM (active) | outcome [6]: inactive | Potency [2]: 0.794 µM (active)

N#Cc1nn(-c2c(Cl)cc(C(F)(F)F)cc2Cl)c(N)c1S(=O)C(F)(F)F (configuration not stated)
outcome [4]: inactive | outcome [6]: inactive

C[C@@H]1C[C@@H]([C@H](O)CC2CC(=O)NC(=O)C2)C(=O)[C@@H](C)C1
Potency [1]: 1.26 µM (active) and 1.58 µM (active) | Potency [2]: inactive

O=C(O)c1nn(Cc2ccc(Cl)cc2Cl)c2ccccc12
Potency [3]: inactive | outcome [5]: inactive | Potency [9]: inactive | Potency [10]: inactive | outcome [7]: inactive

CCCC(C)C1(CC)C(=O)N=C(S)NC1=O (configuration not stated)
outcome [4]: inactive | outcome [6]: inactive

CCNc1nc(Cl)nc(NCC)n1
outcome [4]: inactive | outcome [6]: inactive

O=C(NC(=O)c1c(F)cccc1F)Nc1cc(Cl)c(OC(F)(F)C(F)C(F)(F)F)cc1Cl (configuration not stated)
outcome [4]: inactive | outcome [6]: inactive

C[C@H](N)[C@H](O)c1ccc(O)c(O)c1
Potency [9]: inactive | Potency [10]: inactive | outcome [7]: inactive

NC(=O)CN1CCCC1=O
outcome [4]: inactive | outcome [5]: inactive | outcome [6]: inactive | outcome [7]: inactive

COC(=O)C1=C(C)NC(C)=C(C(=O)OC)C1c1ccccc1[N+](=O)[O-]
Potency [2]: 50.1 µM (active)

Clc1ccc(CO/N=C(\Cn2ccnc2)c2ccc(Cl)cc2Cl)c(Cl)c1
outcome [4]: inactive | outcome [6]: inactive

COP(=O)(OC)OC=C(Cl)Cl
Potency [1]: inactive | Potency [2]: inactive

Cc1ccc(N=CN(C)C=Nc2ccc(C)cc2C)c(C)c1
outcome [4]: inactive | outcome [6]: inactive

c1ccc2nc(N3CCNCC3)ccc2c1
outcome [4]: inactive | activation [8]: -4.77% | outcome [5]: inactive | outcome [6]: inactive | outcome [7]: inactive

COC(=O)C1=CCCN(C)C1
outcome [4]: inactive | outcome [5]: inactive | outcome [6]: inactive | outcome [7]: inactive

Oc1c(Br)cc(Br)cc1Br
Potency [1]: inactive | Potency [2]: inactive

CC(C)[N+](C)(CCC(C(N)=O)(c1ccccc1)c1ccccc1)C(C)C
outcome [4]: inactive | outcome [6]: inactive

CCCCCCCCCCCC[N+](C)(C)CCOc1ccccc1
Potency [1]: 31.6 µM (active)

Clc1ccc(CSC(Cn2ccnc2)c2ccc(Cl)cc2Cl)cc1 (configuration not stated)
outcome [4]: inactive | outcome [6]: inactive

CCCCCCCCC(=O)NCc1ccc(O)c(OC)c1
outcome [4]: inactive | outcome [5]: inactive | outcome [6]: inactive | Potency [9]: inactive | outcome [7]: inactive

Cc1cc(C(C)(C)C)cc(C)c1CC1=NCCN1
Potency [9]: 5.62 µM (active) | Potency [10]: 10 µM (active)

CN(C)C(=O)Oc1cc(OC(=O)N(C)C)cc(C(O)CNC(C)(C)C)c1 (configuration not stated)
outcome [4]: inactive | outcome [6]: inactive

CCCCCCCCCCCCCCCC[n+]1ccccc1
outcome [4]: inactive | outcome [6]: inactive
